In publication PMC5700166 one finds binding signal data, which are given here for twelve sequences.

What all share (experiment): protein-binding microarray (PBM); PBM: ~300 nM protein, 6 mM HEPES pH 7.8, 80 mM KCl, 0.5 mM EDTA, 0.5 mM EGTA, 6% glycerol, 35 ng/ul poly-dIdC, 1% milk, 1 h, room temperature; Ap Aiptasia and Nv Nematostella (sea anemones) / Co Capsaspora / Aq Amphimedon (sponge) / Dm Drosophila / Hu human; RHD is the Rel homology domain; high values mean tight binding
What all share (details): dsDNA, one strand shown

One assay deals with T1, GST-Ap-NF-kB RHD (Exaiptasia pallida (Aiptasia), UniProt A0A913YAJ5 2-422).
T1 sequence: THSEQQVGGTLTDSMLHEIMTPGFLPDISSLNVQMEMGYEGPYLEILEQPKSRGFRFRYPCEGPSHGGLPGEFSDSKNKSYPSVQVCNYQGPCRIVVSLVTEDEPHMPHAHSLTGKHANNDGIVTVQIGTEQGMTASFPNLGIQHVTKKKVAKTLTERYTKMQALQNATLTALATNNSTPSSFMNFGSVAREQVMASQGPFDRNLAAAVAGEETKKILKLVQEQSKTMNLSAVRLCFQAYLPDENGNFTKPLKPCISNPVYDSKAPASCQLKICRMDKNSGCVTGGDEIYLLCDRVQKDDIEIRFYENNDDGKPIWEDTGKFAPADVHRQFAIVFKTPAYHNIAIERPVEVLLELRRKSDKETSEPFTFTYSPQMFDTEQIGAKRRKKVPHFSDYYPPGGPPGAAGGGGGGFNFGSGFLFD

Assay [1] addresses T2, GST-Nv-NF-kB (Cys allele) (Nematostella vectensis, UniProt E5G601 2-411).
T2 sequence: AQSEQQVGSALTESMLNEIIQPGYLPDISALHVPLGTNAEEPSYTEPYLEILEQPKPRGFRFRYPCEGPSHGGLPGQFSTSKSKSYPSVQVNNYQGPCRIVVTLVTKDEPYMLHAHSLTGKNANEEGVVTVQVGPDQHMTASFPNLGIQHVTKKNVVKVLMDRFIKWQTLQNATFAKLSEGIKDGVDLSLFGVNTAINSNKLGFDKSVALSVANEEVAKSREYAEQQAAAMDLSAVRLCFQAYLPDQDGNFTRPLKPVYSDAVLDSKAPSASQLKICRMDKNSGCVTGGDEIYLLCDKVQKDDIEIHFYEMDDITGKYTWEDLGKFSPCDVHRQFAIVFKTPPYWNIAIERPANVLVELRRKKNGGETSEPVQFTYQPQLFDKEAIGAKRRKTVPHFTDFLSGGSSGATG

The target of assay [2] is T3, GST-Nv-NF-kB (Ser allele) (Nematostella vectensis, UniProt A7UNT2 2-411).
T3 sequence: T2 sequence with Q21R, C66S, S207N, E215Q, V217A, E225K, A268E, D399E

The next assay concerns the target T4, GST-Co-NF-kB (Capsaspora owczarzaki, UniProt F1ARL5 200-546).
T4 sequence: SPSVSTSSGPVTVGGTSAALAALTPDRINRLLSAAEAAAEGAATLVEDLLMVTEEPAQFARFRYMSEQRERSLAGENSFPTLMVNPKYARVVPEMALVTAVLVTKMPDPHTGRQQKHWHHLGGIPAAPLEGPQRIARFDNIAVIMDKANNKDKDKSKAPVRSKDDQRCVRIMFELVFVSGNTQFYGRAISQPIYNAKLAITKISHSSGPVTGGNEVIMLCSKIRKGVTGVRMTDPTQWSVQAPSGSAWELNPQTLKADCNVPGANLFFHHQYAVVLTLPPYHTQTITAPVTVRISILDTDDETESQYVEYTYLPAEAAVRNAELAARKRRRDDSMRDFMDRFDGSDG

The target of a further assay is T5, GST-Dm-Relish (Drosophila melanogaster, UniProt Q94527 99-473).
T5 sequence: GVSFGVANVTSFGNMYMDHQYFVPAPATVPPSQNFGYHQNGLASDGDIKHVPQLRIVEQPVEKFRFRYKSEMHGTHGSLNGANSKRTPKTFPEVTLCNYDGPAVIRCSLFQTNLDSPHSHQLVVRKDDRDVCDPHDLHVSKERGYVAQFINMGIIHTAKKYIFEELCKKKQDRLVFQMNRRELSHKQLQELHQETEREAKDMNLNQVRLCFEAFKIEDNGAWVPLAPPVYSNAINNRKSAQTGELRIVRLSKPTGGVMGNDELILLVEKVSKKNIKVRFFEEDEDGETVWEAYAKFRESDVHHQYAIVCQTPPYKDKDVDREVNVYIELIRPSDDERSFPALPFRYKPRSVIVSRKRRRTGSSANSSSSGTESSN

A further assay addresses T6, GST-Aq-NF-kB (Amphimedon queenslandica, UniProt A9Y5G7 2-389).
T6 sequence: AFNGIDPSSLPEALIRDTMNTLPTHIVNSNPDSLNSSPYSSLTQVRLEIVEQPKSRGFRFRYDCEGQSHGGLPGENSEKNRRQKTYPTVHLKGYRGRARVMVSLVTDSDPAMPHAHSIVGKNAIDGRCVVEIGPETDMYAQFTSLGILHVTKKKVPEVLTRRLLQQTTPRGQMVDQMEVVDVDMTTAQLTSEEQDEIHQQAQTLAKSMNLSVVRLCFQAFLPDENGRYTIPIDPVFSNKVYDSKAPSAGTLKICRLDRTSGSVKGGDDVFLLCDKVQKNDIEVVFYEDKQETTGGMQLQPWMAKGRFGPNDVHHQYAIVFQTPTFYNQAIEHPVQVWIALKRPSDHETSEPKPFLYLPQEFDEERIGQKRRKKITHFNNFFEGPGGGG

A further assay concerns the target GST-Hu-p50 (Homo sapiens, UniProt P19838 7-356).

Substitutions are numbered along the chain they refer to.

GST-Hu-p50, sequence (P19838 7-356): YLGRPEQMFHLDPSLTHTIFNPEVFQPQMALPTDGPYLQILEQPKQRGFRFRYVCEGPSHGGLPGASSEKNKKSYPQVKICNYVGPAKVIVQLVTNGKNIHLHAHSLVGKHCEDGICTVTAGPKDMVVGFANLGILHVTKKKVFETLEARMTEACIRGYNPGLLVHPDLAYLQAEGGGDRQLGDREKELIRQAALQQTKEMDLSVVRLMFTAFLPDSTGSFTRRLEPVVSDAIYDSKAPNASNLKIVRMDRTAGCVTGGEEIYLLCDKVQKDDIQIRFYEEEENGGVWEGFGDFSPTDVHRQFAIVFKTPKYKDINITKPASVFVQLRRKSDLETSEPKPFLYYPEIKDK

For “CCGATTAACATCAACAAACCCCCTGATGTTAATCGGGTCTTGATTCGCTTGACGCTGCTG”, the binding signal in the assay with GST-Ap-NF-kB RHD turned out to be 6.74 z-score; in assay [1], 5.37 z-score; in assay [2], 6.79 z-score; in the assay with GST-Co-NF-kB, 2.52 z-score; with GST-Dm-Relish, 7.26 z-score; with GST-Aq-NF-kB, 5.03 z-score. For the same sequence, in the assay with GST-Hu-p50, the binding signal was determined as 6.59 z-score.
Take “CCGATTAACATCACAAAAAACCCTGATGTTAATCGGGTCTTGATTCGCTTGACGCTGCTG”: the binding signal with GST-Ap-NF-kB RHD amounted to 3.76 z-score; in assay [1], 4.37 z-score; in assay [2], 4.38 z-score; with GST-Co-NF-kB, 1.78 z-score; in the assay with GST-Dm-Relish it was 5.51 z-score; with GST-Aq-NF-kB it was 5.58 z-score. This sequence also yielded a binding signal in the assay with GST-Hu-p50 of 4.61 z-score.
With “CCGATTAACATCAGAACTTCCCCTGATGTTAATCGGGTCTTGATTCGCTTGACGCTGCTG”, the binding signal with GST-Ap-NF-kB RHD came to 7.33 z-score; in assay [1], 9 z-score; in assay [2] it was 7.95 z-score; with GST-Co-NF-kB, 6.75 z-score; with GST-Dm-Relish it was 7.85 z-score; in the assay with GST-Aq-NF-kB, 7.57 z-score. Also, the binding signal with GST-Hu-p50 amounted to 6.4 z-score.
As for “CCGATTAACATCAAATTTCCCGTTGATGTTAATCGGGTCTTGATTCGCTTGACGCTGCTG”, the binding signal is 3.33 z-score in the assay with GST-Ap-NF-kB RHD; 5.71 z-score in assay [1]; 5.5 z-score in assay [2]; 4.13 z-score with GST-Co-NF-kB; 3.24 z-score with GST-Dm-Relish; 5.53 z-score with GST-Aq-NF-kB. For the same sequence, in the assay with GST-Hu-p50, the binding signal is 4.24 z-score.
Turning to “CCGATTAACATCAGGGAGAACCCTGATGTTAATCGGGTCTTGATTCGCTTGACGCTGCTG”, the binding signal with GST-Ap-NF-kB RHD was 4.28 z-score; in assay [1], 3.85 z-score; in assay [2], 1.28 z-score; with GST-Co-NF-kB it was 1.72 z-score; with GST-Dm-Relish, 4.39 z-score; with GST-Aq-NF-kB, 6.47 z-score. Further, in the assay with GST-Hu-p50, the binding signal was 2.75 z-score.
Take “CCGATTAACATCACAGAACCCCCTGATGTTAATCGGGTCTTGATTCGCTTGACGCTGCTG”: the binding signal in the assay with GST-Ap-NF-kB RHD came to 7.53 z-score; in assay [1] it was 5.51 z-score; in assay [2], 7.39 z-score; with GST-Co-NF-kB it was 2.33 z-score; in the assay with GST-Dm-Relish, 7.46 z-score; with GST-Aq-NF-kB, 5.42 z-score. The same sequence returned a binding signal with GST-Hu-p50 of 6.43 z-score.
Consider “CCGATTAACATCAGGGGGACCCCTGATGTTAATCGGGTCTTGATTCGCTTGACGCTGCTG”, for which the binding signal with GST-Ap-NF-kB RHD was 8.92 z-score; in assay [1], 5.39 z-score; in assay [2], 4.83 z-score; in the assay with GST-Co-NF-kB it was 4.63 z-score; with GST-Dm-Relish, 9.89 z-score; with GST-Aq-NF-kB, 8.54 z-score. In the assay with GST-Hu-p50, this sequence had a binding signal of 5.02 z-score.
For the sequence “CCGATTAACATCACCTTTTTCCCTGATGTTAATCGGGTCTTGATTCGCTTGACGCTGCTG”, the binding signal with GST-Ap-NF-kB RHD was 3.29 z-score; in assay [1] it was 4.53 z-score; in assay [2] it was 6.24 z-score; with GST-Co-NF-kB, 5.31 z-score; with GST-Dm-Relish, 1.92 z-score; with GST-Aq-NF-kB, 3.4 z-score. In the assay with GST-Hu-p50, this sequence came in with a binding signal of 4.16 z-score.
For “CCGATTAACATCAGGGGGTTTTATGATGTTAATCGGGTCTTGATTCGCTTGACGCTGCTG”, the binding signal in the assay with GST-Ap-NF-kB RHD was determined as 9.65 z-score; in assay [1] it was 9.57 z-score; in assay [2] it was 10.2 z-score; in the assay with GST-Co-NF-kB it was 3.52 z-score; with GST-Dm-Relish, 10 z-score; with GST-Aq-NF-kB, 8.21 z-score. Moreover, the binding signal with GST-Hu-p50 was 7.82 z-score.
With “CCGATTAACATCAAACATTCCCCTGATGTTAATCGGGTCTTGATTCGCTTGACGCTGCTG”, the binding signal was 6.81 z-score in the assay with GST-Ap-NF-kB RHD; 9.14 z-score in assay [1]; 9.23 z-score in assay [2]; 7.01 z-score in the assay with GST-Co-NF-kB; 4.9 z-score in the assay with GST-Dm-Relish; 6.75 z-score with GST-Aq-NF-kB. In the assay with GST-Hu-p50, this sequence returned a binding signal of 5.95 z-score.
For the sequence “CCGATTAACATCAGGGGGCACCCTGATGTTAATCGGGTCTTGATTCGCTTGACGCTGCTG”, the binding signal in the assay with GST-Ap-NF-kB RHD is 5.39 z-score; in assay [1], 3.36 z-score; in assay [2], 2.57 z-score; in the assay with GST-Co-NF-kB it was 2.17 z-score; in the assay with GST-Dm-Relish, 3.84 z-score; with GST-Aq-NF-kB, 5.62 z-score. The binding signal with GST-Hu-p50 amounted to 3.84 z-score.
Consider “CCGATTAACATCAAGGGGGAATATGATGTTAATCGGGTCTTGATTCGCTTGACGCTGCTG”, for which the binding signal in the assay with GST-Ap-NF-kB RHD turned out to be 7.61 z-score; in assay [1], 8.35 z-score; in assay [2] it was 9.33 z-score; with GST-Co-NF-kB, 7.86 z-score; with GST-Dm-Relish it was 4.64 z-score; with GST-Aq-NF-kB it was 6.45 z-score. In the assay with GST-Hu-p50, the binding signal is 6.95 z-score.
